Reference: ChEMBL document CHEMBL1961873, “Compounds: GSK PKIS; Assays: Nanosyn kinase panel” (2012)

Experiments:
[1] = target: Leukocyte tyrosine kinase receptor (Homo sapiens) (UniProt P29376); settings: at 1 µM;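 also: each value is the mean inhibition of LTK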
[2] = target: Tyrosine-protein kinase Lyn (Homo sapiens) (UniProt P07948); settings: at 0.1 µM
[3] = target: Tyrosine-protein kinase Lyn (Homo sapiens) (UniProt P07948); settings: at 1 µM
[4] = target: Tyrosine-protein kinase Lyn (Homo sapiens) (UniProt P07948); settings: at 0.1 µM; remark: listed apart in the source
[5] = target: Tyrosine-protein kinase Lyn (Homo sapiens) (UniProt P07948); settings: at 1 µM; remark: listed apart in the source
[6] = target: T1, Tyrosine-protein kinase Mer (Homo sapiens) (UniProt Q12866); settings: at 0.1 µM
T1 sequence (whole entry): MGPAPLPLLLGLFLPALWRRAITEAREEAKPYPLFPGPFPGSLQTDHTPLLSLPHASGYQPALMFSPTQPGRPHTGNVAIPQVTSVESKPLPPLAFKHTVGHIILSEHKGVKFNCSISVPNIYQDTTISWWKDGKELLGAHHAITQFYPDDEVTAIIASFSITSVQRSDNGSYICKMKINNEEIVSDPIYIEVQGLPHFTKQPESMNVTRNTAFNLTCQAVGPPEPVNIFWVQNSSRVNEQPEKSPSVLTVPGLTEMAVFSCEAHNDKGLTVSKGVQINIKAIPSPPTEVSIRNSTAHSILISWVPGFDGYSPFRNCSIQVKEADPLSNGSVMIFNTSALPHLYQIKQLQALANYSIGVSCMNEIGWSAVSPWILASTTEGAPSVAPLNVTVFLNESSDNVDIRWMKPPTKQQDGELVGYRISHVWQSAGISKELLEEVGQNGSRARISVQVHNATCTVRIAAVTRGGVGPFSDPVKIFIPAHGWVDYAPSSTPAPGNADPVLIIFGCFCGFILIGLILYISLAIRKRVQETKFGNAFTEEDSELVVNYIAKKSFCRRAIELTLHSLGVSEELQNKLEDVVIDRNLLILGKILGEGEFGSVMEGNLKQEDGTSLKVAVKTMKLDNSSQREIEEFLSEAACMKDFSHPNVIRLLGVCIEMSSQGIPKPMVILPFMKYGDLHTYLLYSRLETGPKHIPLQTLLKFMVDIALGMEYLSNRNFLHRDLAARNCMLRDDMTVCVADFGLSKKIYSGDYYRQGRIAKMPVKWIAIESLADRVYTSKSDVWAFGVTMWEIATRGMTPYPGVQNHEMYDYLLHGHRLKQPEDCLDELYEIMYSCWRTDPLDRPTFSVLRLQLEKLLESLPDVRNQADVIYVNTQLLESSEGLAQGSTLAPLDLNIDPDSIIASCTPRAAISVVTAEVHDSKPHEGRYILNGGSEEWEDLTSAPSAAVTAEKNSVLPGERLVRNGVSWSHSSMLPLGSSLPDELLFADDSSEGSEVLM

[7] = target: T1, Tyrosine-protein kinase Mer (Homo sapiens); settings: at 1 µM
[8] = target: Hepatocyte growth factor receptor (Homo sapiens) (UniProt P08581); settings: at 0.1 µM
[9] = target: Hepatocyte growth factor receptor (Homo sapiens) (UniProt P08581); settings: at 1 µM
[10] = target: T2, Muscle, skeletal receptor tyrosine-protein kinase (Homo sapiens) (UniProt O15146); settings: at 0.1 µM;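 also: values are mean inhibition of MuSK from the GSK PKIS kinase screening panel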
T2 sequence (whole entry): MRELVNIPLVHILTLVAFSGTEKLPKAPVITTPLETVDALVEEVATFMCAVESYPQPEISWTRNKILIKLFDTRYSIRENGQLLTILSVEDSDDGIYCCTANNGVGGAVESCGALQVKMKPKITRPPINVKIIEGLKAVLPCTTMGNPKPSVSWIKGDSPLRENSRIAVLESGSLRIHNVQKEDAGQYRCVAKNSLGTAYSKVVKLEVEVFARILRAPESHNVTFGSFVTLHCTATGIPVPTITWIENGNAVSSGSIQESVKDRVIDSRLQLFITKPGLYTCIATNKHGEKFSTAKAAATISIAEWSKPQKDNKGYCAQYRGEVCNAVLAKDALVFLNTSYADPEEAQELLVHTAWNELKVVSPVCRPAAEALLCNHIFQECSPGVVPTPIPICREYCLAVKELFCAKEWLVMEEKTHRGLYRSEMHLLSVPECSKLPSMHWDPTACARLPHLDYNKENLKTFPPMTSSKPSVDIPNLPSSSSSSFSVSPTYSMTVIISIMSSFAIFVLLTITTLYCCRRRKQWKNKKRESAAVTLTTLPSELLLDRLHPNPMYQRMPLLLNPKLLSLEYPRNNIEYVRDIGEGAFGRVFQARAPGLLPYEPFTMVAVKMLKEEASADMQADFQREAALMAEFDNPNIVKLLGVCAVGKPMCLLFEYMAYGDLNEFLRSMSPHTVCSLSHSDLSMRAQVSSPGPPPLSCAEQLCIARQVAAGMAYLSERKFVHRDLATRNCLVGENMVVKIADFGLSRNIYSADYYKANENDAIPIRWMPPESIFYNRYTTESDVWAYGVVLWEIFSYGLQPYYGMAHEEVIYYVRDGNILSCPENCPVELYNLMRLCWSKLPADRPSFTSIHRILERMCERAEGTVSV

Tyrosine-protein kinase Lyn (Homo sapiens), sequence (P07948 2-512 limits assumed): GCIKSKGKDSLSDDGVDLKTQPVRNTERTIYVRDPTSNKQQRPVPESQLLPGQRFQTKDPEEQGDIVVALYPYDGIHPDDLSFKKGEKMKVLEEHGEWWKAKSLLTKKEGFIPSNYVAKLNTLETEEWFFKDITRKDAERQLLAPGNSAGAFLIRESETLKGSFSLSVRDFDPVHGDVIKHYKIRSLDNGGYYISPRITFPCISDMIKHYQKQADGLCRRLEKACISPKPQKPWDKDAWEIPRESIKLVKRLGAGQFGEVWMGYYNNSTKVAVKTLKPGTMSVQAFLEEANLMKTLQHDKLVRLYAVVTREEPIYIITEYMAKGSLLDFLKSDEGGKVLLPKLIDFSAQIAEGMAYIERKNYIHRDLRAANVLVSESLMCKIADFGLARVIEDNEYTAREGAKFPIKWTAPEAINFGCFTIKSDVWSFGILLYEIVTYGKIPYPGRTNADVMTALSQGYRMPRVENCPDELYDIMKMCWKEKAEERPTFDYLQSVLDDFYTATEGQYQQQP
Leukocyte tyrosine kinase receptor (Homo sapiens), sequence (P29376 whole entry): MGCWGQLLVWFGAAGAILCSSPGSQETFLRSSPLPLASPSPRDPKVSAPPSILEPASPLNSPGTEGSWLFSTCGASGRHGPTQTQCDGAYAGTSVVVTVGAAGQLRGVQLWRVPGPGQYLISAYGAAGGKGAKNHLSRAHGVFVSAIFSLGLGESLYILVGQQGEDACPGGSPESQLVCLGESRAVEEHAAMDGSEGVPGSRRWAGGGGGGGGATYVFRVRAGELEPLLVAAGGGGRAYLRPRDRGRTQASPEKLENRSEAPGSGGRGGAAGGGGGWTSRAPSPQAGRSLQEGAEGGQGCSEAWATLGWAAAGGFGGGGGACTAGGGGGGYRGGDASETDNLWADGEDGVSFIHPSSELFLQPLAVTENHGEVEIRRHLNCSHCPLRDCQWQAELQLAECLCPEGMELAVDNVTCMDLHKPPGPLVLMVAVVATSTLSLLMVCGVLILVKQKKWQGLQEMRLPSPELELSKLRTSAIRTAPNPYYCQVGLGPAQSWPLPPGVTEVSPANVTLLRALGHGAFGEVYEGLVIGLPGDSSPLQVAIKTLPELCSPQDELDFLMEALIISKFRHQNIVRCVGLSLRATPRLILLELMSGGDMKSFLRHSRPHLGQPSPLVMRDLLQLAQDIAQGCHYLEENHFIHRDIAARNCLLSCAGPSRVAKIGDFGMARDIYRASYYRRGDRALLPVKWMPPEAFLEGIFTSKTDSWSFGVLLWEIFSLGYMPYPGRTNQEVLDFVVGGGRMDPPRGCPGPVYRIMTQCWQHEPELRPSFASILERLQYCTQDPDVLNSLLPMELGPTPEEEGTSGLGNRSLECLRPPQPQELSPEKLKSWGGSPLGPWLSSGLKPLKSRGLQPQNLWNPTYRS
Hepatocyte growth factor receptor (Homo sapiens), sequence (P08581 whole entry): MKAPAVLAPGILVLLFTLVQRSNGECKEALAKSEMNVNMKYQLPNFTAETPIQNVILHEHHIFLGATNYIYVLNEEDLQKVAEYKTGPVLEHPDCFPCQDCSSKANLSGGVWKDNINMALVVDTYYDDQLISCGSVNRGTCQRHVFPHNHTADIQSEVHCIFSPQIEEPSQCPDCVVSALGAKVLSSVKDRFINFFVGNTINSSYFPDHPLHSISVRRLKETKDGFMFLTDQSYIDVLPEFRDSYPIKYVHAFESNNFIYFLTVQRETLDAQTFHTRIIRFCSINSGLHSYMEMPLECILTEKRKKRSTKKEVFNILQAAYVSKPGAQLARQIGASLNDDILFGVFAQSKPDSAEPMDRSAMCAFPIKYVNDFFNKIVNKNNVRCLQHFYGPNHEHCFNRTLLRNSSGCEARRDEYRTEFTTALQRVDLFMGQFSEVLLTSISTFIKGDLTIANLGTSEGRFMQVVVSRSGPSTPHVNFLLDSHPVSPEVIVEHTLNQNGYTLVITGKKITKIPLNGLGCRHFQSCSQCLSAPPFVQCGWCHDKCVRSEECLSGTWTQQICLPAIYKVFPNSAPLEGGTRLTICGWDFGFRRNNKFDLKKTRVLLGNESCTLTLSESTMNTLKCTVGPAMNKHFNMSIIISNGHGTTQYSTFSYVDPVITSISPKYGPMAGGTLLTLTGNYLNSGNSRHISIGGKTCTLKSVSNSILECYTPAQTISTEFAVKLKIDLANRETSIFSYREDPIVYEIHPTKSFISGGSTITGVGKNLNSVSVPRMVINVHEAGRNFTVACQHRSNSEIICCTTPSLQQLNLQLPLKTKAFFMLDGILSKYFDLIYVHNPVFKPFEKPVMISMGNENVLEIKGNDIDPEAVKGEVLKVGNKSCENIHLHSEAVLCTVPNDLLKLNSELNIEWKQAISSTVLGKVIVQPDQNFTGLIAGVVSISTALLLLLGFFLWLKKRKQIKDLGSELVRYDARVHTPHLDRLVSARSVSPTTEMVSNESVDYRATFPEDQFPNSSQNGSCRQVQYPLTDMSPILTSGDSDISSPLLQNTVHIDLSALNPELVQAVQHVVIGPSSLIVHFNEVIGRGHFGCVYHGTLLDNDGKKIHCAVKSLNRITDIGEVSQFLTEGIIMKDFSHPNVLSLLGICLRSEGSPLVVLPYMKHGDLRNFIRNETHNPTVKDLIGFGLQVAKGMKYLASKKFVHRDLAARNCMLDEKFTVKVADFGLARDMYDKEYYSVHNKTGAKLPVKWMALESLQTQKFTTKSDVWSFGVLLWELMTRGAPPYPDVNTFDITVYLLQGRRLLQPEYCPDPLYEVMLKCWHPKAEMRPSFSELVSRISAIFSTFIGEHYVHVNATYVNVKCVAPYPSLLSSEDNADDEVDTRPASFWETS

Work on CCS(=O)(=O)c1ccc(OC)c(Nc2ncc(-c3cccc(-c4ccccc4F)c3)o2)c1 yielded an inhibition [1] of 4.54%, an inhibition [2] of 14.8% and an inhibition [3] of 62.5%. The inhibition [4] was 10.6%, the inhibition [5] was 55.8% and the inhibition [6] was 0.82%. For the same compound, the inhibition [7] was 3%, the inhibition [8] was 2.87% and the inhibition [9] was 3.52%. It also gave an inhibition [10] of 2.39%.
Work on Fc1ccc(-c2c(-c3ccncc3)nc3n2CCS3)cc1 yielded an inhibition [1] of 1.53%, an inhibition [2] of 2.47% and an inhibition [3] of 6.12%. The inhibition [4] was 1.33%, the inhibition [5] was 3.93% and the inhibition [6] was 1.44%. It also gave an inhibition [7] of 1.51%, an inhibition [8] of 3.45% and an inhibition [9] of 0.39%. For the same compound, the inhibition [10] was 4.78%.
Work on Cc1nnc(-c2ccc(C)c(-c3ccc(C(=O)NCc4ccc(Cl)cc4)cc3)c2)o1 yielded an inhibition [1] of 4.02%, an inhibition [2] of 3.85% and an inhibition [3] of 8.64%. It also gave an inhibition [4] of 2.14%, an inhibition [5] of 4.87% and an inhibition [6] of 2.04%. It also gave an inhibition [7] of 1.93%, an inhibition [8] of 4.09% and an inhibition [9] of 6.08%. For the same compound, the inhibition [10] was 2.38%.
FC(F)(F)c1cccc(Nc2nccc(-c3cnn4nc(-c5ccccc5)ccc34)n2)c1 gave an inhibition [1] of 0.52%, an inhibition [2] of 0.75% and an inhibition [3] of 3.22%. The inhibition [4] was 0.52%, the inhibition [5] was 2.95% and the inhibition [6] was -0.58%. For the same compound, the inhibition [7] was 0.62%, the inhibition [8] was -0.38% and the inhibition [9] was 0.28%. It also gave an inhibition [10] of 1.03%.
COc1ccc(-c2ccc3c(NC(=O)C4CC4)n[nH]c3n2)cc1 showed an inhibition [1] of 1.49%, an inhibition [2] of 1.25% and an inhibition [3] of 5.43%. For the same compound, the inhibition [4] was 0.89%, the inhibition [5] was 5.03% and the inhibition [6] was 0.16%. The inhibition [7] was 3.67%, the inhibition [8] was 1.87% and the inhibition [9] was 7.43%. For the same compound, the inhibition [10] was 0.33%.
COc1cc(C)c(N(C)C(=O)CN(C)C)cc1Nc1nc(Nc2cccc(F)c2C(N)=O)c2cc[nH]c2n1 was tested, and the inhibition [1] was 57.5%, the inhibition [2] was 0.96% and the inhibition [3] was 2.25%. The inhibition [4] was -0.16%, the inhibition [5] was 0.99% and the inhibition [6] was 1.74%. It also gave an inhibition [7] of 1.94%, an inhibition [8] of -0.92% and an inhibition [9] of 1.68%. For the same compound, the inhibition [10] was 1.6%.
For C[C@@H](Oc1cc(-n2cnc3ccc(OCC4CCN(C)CC4)cc32)sc1C(N)=O)c1ccccc1Cl, the inhibition [1] was 10.3%, the inhibition [2] was 5.95% and the inhibition [3] was 17.7%. For the same compound, the inhibition [4] was 4.21%, the inhibition [5] was 13.8% and the inhibition [6] was 1.86%. It also gave an inhibition [7] of 5.73%, an inhibition [8] of 2.19% and an inhibition [9] of 9.62%. The inhibition [10] was 41.5%.
For O=C(Nc1n[nH]c2cc(-c3ccccc3)ccc12)C1CC1, the inhibition [1] was 9.93%, the inhibition [2] was 5.94% and the inhibition [3] was 9.06%. It also gave an inhibition [4] of 2.77%, an inhibition [5] of 5.33% and an inhibition [6] of 1.8%. For the same compound, the inhibition [7] was 5.12%, the inhibition [8] was 0.84% and the inhibition [9] was 5.86%. For the same compound, the inhibition [10] was -0.17%.
For CCc1ccc(Oc2nccc(-c3c(-c4ccc(F)cc4)ncn3C3CCNCC3)n2)cc1, the inhibition [1] was 2.68%, the inhibition [2] was 5.24% and the inhibition [3] was 6.76%. For the same compound, the inhibition [4] was 1.59%, the inhibition [5] was 3.26% and the inhibition [6] was 2.01%. The inhibition [7] was 3.05%, the inhibition [8] was 5.76% and the inhibition [9] was 3.25%. For the same compound, the inhibition [10] was 3.3%.
In the case of Cc1ccc(C(=O)NC2CCC2)cc1-c1ccc(C(=O)NCC2CC2)cc1, the inhibition [1] is reported as 2.04%, the inhibition [2] is reported as 3.48% and the inhibition [3] is reported as 2.47%. For the same compound, the inhibition [4] was 2.55%, the inhibition [5] was 1.61% and the inhibition [6] was 2.37%. For the same compound, the inhibition [7] was 6.88%, the inhibition [8] was 3.95% and the inhibition [9] was 6.08%. For the same compound, the inhibition [10] was 2.41%.
C[C@@H](Oc1cc(-n2cnc3ccc(OC4CCN(C)CC4)cc32)sc1C(N)=O)c1ccccc1Cl gave an inhibition [1] of 4.72%, an inhibition [2] of 3.54% and an inhibition [3] of 6.86%. The inhibition [4] was 1.68%, the inhibition [5] was 5.6% and the inhibition [6] was 2.77%. The inhibition [7] was 9.07%, the inhibition [8] was 7.84% and the inhibition [9] was 5.01%. For the same compound, the inhibition [10] was 7.63%.
Compound COc1cccc(-n2cnc3c(N/N=C/c4ccncc4)ncnc32)c1 has an inhibition [1] of 0.9%, an inhibition [2] of 7.17% and an inhibition [3] of 47.2%. It also gave an inhibition [4] of 6.07%, an inhibition [5] of 41.6% and an inhibition [6] of 0.12%. For the same compound, the inhibition [7] was 4.47%, the inhibition [8] was 0.87% and the inhibition [9] was 6.87%. The inhibition [10] was 2.4%.
COc1cc(Nc2ncc(-c3ccccc3)o2)cc(OC)c1OC gave an inhibition [1] of 1.47%, an inhibition [2] of 7.48% and an inhibition [3] of 47.8%. For the same compound, the inhibition [4] was 5.8%, the inhibition [5] was 46.5% and the inhibition [6] was 3.23%. It also gave an inhibition [7] of 3.53%, an inhibition [8] of 2.19% and an inhibition [9] of 2.13%. The inhibition [10] was 1.59%.
CS(=O)(=O)CCNCc1cc(-c2cc3c(Nc4ccc(OCc5cccc(F)c5)c(Cl)c4)ncnc3s2)cs1 gave an inhibition [1] of 6.25%, an inhibition [2] of 5.45% and an inhibition [3] of 6.19%. The inhibition [4] was 2.93%, the inhibition [5] was 6.07% and the inhibition [6] was 4.4%. The inhibition [7] was 8.06%, the inhibition [8] was 7.8% and the inhibition [9] was 6.72%. It also gave an inhibition [10] of 2.43%.
O=C(Nc1n[nH]c2cc(-c3cc(F)ccc3F)ccc12)C1CC1 was tested, and the inhibition [1] was 2.7%, the inhibition [2] was 5.22% and the inhibition [3] was 5.51%. For the same compound, the inhibition [4] was 3.27%, the inhibition [5] was 2.53% and the inhibition [6] was 0.82%. For the same compound, the inhibition [7] was 2.71%, the inhibition [8] was 6.12% and the inhibition [9] was 4.36%. The inhibition [10] was 3.35%.
CCS(=O)(=O)c1ccc(OC)c(Nc2ncc(-c3ccccc3Cl)o2)c1 was tested, and the inhibition [1] was 0.98%, the inhibition [2] was 3.85% and the inhibition [3] was 18.6%. The inhibition [4] was 3.61%, the inhibition [5] was 14.8% and the inhibition [6] was -0.83%. The inhibition [7] was 9.17%, the inhibition [8] was 0.15% and the inhibition [9] was 3.68%. It also gave an inhibition [10] of 4.75%.
In the case of NCc1ccc(-n2c(-c3nonc3N)nc3cnccc32)cc1, the inhibition [1] is reported as 5.03%, the inhibition [2] is reported as 6.22% and the inhibition [3] is reported as 5.56%. The inhibition [4] was 4.38%, the inhibition [5] was 2.34% and the inhibition [6] was 1.5%. For the same compound, the inhibition [7] was 5.54%, the inhibition [8] was 5.16% and the inhibition [9] was 9.91%. It also gave an inhibition [10] of 6.42%.
